Measurements: PubChem BioAssay AID1159580 (chemical genetic matrix, 2015)
Values joined by “and” are separate entries in the source; they are usually repeats but may differ in a detail not shown here. Equal values may be shown once. Out of some 5,500 compounds screened, about 2,000 (36%) were called active. Not shown: some 18% with an inconclusive outcome. No stated cut-off is given here; in the data, active means normalized growth mostly below about 0.91 (no sharp cut-off); inconclusive means no clear call, values can overlap the other calls; inactive means mostly above about 0.92. The list shows a part of the results.

Test: chemical genetic growth profiling, strain panel (AID 1159580);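 further: tested at 20 µM; growth read once vehicle control cultures reached saturation at 30 °C; 1 = growth at the plate median or of vehicle wells; lower values mean less growth of the strain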
Details: S. cerevisiae deletion strains, growth OD

Measured: normalized growth

COc1cc(C(=O)N2CCOCC2)cc(OC)c1OC
inactive: locus YAL013W, strain DEP1, active compounds read low 1.01 | locus YAL021C, strain ccr4, active compounds read low 1.01 | locus YAL026C, strain drs2, active compounds read low 0.974 | locus YAL030W, strain snc1, active compounds read low 0.984 | locus YBL061C, strain skt5, active compounds read low 0.967 | locus YBR009C, strain hhf1, active compounds read low 1.01 | locus YBR021W, strain FUR4, active compounds read low 0.997 | locus YBR023C, strain chs3, active compounds read low 0.971 | locus YBR171W, strain sec66, active compounds read low 0.972 | locus YBR229C, strain ROT2, active compounds read low 1.01 | locus YBR231C, strain swc5, active compounds read low 0.983 | locus YBR279W, strain paf1, active compounds read low 0.983 | locus YCL011C, strain gbp2, active compounds read low 0.993 | locus YCL016C, strain dcc1, active compounds read low 1 | locus YCL061C, strain MRC1, active compounds read low 0.978 | locus YCL069W, strain vba3, active compounds read low 0.972 | locus YCR088W, strain abp1, active compounds read low 0.978 | locus YDL005C, strain med2, active compounds read low 0.969 | locus YDL035C, strain GPR1, active compounds read low 1.02 | locus YDL040C, strain nat1, active compounds read low 0.974 | locus YDL074C, strain BRE1, active compounds read low 1.01 | locus YDL101C, strain DUN1, active compounds read low 1.02 | locus YDL134C, strain PPH21, active compounds read low 1.01 | locus YDL185W, strain tfp1, active compounds read low 1.01 | locus YDR001C, strain nth1, active compounds read low 0.98 | locus YDR069C, strain doa4, active compounds read low 0.992 | locus YDR137W, strain rgp1, active compounds read low 0.989 | locus YDR150W, strain NUM1, active compounds read low 1.02 | locus YDR159W, strain sac3, active compounds read low 0.961 | locus YDR162C, strain NBP2, active compounds read low 1 | locus YDR195W, strain ref2 0.937 | locus YDR297W, strain sur2, active compounds read low 0.999 | locus YDR334W, strain swr1, active compounds read low 0.966 | locus YDR335W, strain msn5, active compounds read low 0.979 | locus YDR392W, strain spt3, active compounds read low 1.02 | locus YEL003W, strain gim4, active compounds read low 0.985 | locus YEL037C, strain rad23, active compounds read low 0.988 | locus YEL061C, strain CIN8 (second series), active compounds read low 0.964 | locus YEL061C, strain CIN8, active compounds read low 1 | locus YER015W, strain faa2, active compounds read low 0.989 | locus YER016W, strain bim1, active compounds read low 0.987 | locus YER111C, strain swi4, active compounds read low 0.945 | locus YER155C, strain BEM2 (second series), active compounds read low 0.994 | locus YER155C, strain BEM2, active compounds read low 1.01 | locus YER167W, strain BCK2, active compounds read low 1.02 | locus YFR010W, strain ubp6, active compounds read low 0.962 | locus YGL167C, strain pmr1, active compounds read low 0.971 | locus YGL173C, strain kem1, active compounds read low 0.985 | locus YGL227W, strain vid30, active compounds read low 0.978 | locus YGL240W, strain doc1, active compounds read low 0.991 | locus YGL248W, strain PDE1, active compounds read low 1.01 | locus YGL253W, strain hxk2, active compounds read low 0.97 | locus YGR078C, strain PAC10, active compounds read low 1 | locus YGR229C, strain SMI1, active compounds read low 1.01 | locus YHR013C, strain ard1, active compounds read low 0.997 | locus YHR027C, strain rpn1, active compounds read low 0.995 | locus YHR030C, strain SLT2, active compounds read low 1.01 | locus YHR079C, strain IRE1, active compounds read low 1.04 | locus YHR129C, strain ARP1, active compounds read low 0.998 | locus YHR142W, strain chs7, active compounds read low 0.982 | locus YIL066C, strain RNR3, active compounds read low 1.02 | locus YIL073C, strain SPO22, active compounds read low 1.09 | locus YJL092W, strain hpr5, active compounds read low 0.972 | locus YJL095W, strain BCK1 (second series), active compounds read low 0.979 | locus YJL095W, strain BCK1, active compounds read low 0.991 and 0.987 | locus YJL115W, strain asf1, active compounds read low 0.987 | locus YJL129C, strain trk1, active compounds read low 0.958 | locus YJL134W, strain LCB3, active compounds read low 1.01 | locus YJL154C, strain vps35, active compounds read low 0.974 | locus YJL164C, strain tpk1, active compounds read low 0.999 | locus YJL166W, strain qcr8, active compounds read low 1.02 | locus YJL187C, strain SWE1 (second series), active compounds read low 1.01 | locus YJR043C, strain POL32, active compounds read low 1.02 | locus YJR066W, strain TOR1, active compounds read low 0.984
active: locus YCL029C, strain bik1, active compounds read low 0.726 | locus YDL192W, strain arf1, active compounds read low 0.101 | locus YDR101C, strain arx1, active compounds read low 0.494 | locus YDR318W, strain mcm21, active compounds read low 0.0684 | locus YDR388W, active compounds read low 0.0657 | locus YDR502C, strain sam2, active compounds read low 0.111 | locus YER110C, active compounds read low 0.264 | locus YGL078C, strain dbp3, active compounds read low 0.138 | locus YGL086W, strain mad1, active compounds read low 0.0586 | locus YGR135W, strain pre9, active compounds read low 0.0725 | locus YGR252W, strain gcn5, active compounds read low 0.211 | locus YHR079C, strain IRE1 (second series), active compounds read low 0.578 | locus YHR094C, strain hxt1, active compounds read low 0.127 | locus YHR200W, strain rpn10, active compounds read low 0.122 | locus YIL125W, strain kgd1, active compounds read low 0.198 | locus YIR030C, strain dcg1, active compounds read low 0.292 | locus YJL168C, strain set2, active compounds read low 0.202
